SMILES strings stand for the structures. Hit rate of the full screen: of about 7,400 compounds, about 4,100 (55%) were called active. The set was probably picked from earlier hits. The list is a sample of the results. Values without a mark were called inactive.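 Rule for the calls: active = inhibition of yeast growth at or above a set limit in either of two repeat tests at 20 µM; inactive = the rest.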

This assay is described as follows: tim10-1 ts yeast growth inhibition, retested – single concentration, luminescence, S. cerevisiae, confirmation (AID 463213).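 Note: tim10-1 mutant grown at permissive 25 °C to find synthetic lethal compounds; 0% = DMSO yeast wells and 100% = medium wells without yeast.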 Conditions: S. cerevisiae tim10-1 ts strain growth, BacTiter-Glo, 24 h; at 20 µM; hits give high values.
The inhibition is the change of the read-out against control, counted positive when it falls. With `CSC1=N/C(=C\C=C\c2cccs2)C(=O)S1`, the inhibition was 51.9% (active).

Take `CCOC(=O)c1c(N)nn(C(=O)c2ccccc2)c1-c1ccccc1`: the inhibition was 16.3%.

`O=C(NCCc1ccc(F)cc1)c1ccc(S(=O)(=O)N2CCCCC2)cc1`: the inhibition is 43.5% (active).

For the compound `COc1ccc(-c2oc3ncn(Cc4ccco4)c(=N)c3c2-c2ccc(OC)cc2)cc1`, the inhibition is 17.6%.

For the compound `CCC(C)(C)n1nnnc1CN1CCN(c2nc3ccc(C)cc3cc2C#N)CC1`, the inhibition was 35.2% (active).

Regarding `Nc1ccccc1SC(C[N+](=O)[O-])c1ccccc1` (configuration not stated), the inhibition is 47.1% (active).

Consider `CCOc1ccccc1N1CCN(C(=O)c2ccc3[nH]c(C)c(C)c3c2)CC1`, for which the inhibition is 16.4%.

For `Cc1nn2c(c1-c1ccccc1)N=C(c1ccco1)CC2c1ccccc1` (configuration not stated), the inhibition was 28.9%.

As to `S=c1[nH]c2ccccc2c2ccccc12`, the inhibition is 7.95%.

Turning to `S=C(NCCCc1ccccc1)Nc1ccc(Br)cc1`, the inhibition was 36.3% (active).

On to `COc1ccc(NCc2nnc(SCc3ccccc3)n2-c2ccc(OC)cc2)cc1`, for which the inhibition is 38.9% (active).

For `CC(Nc1nc(C(F)(F)F)nc2ccccc12)c1cccs1` (configuration not stated), the inhibition is 30.1% (active).

As for `CCOc1ccc(C(c2c(C)[nH][nH]c2=O)c2c(C)[nH][nH]c2=O)cc1OCC`, the inhibition was 36.1% (active).

`O=C(Oc1c(-c2ccco2)oc2ccccc2c1=O)c1cccnc1`: the inhibition was 42.6% (active).

For `O=c1nc2s/c(=C\c3ccco3)c(=O)n2nc1Cc1ccccc1`, the inhibition is 66.9% (active).

With `C/C(=N\Nc1nc(Nc2ccccc2)nc(N2CCOCC2)n1)c1cccs1`, the inhibition is 24.8%.

For `O=C1CSC(=S)N1c1ccc(Cl)c(Cl)c1`, the inhibition was 34.4% (active).

On to `O=C(NC(Nc1nc2ccc([N+](=O)[O-])cc2s1)(C(F)(F)F)C(F)(F)F)c1ccccc1`, for which the inhibition is 86.6% (active).

For `Cc1nonc1C(=O)N/N=C/c1ccc(O)cc1`, the inhibition is 44.9% (active).

`Cn1c(-c2sccc2OCc2cccc(C(F)(F)F)c2)n[nH]c1=S`: the inhibition is 25.1%.

In the case of `CSc1nnc2ccc(-c3ccc(C)cc3)nn12`, the inhibition is 24.9%.

As to `O=c1c(Cl)c(NCc2ccc(F)cc2Cl)cnn1C12CC3CC(CC(C3)C1)C2`, the inhibition is 44.2% (active).

As for `Cc1nn(Cc2ccc(Cl)c(Cl)c2)c(C)c1NC(=O)c1cc(C2CC2)on1`, the inhibition is 51.2% (active).

As to `COc1ccc(C(=O)NC(=S)NNC(=O)c2c(-c3ccccc3)noc2C)cc1`, the inhibition is 18.1%.

In the case of `CC1CCCC(C)N1C(=O)CN1CCN(c2nc(-c3ccc(F)cc3)cs2)CC1` (configuration not stated), the inhibition is 37.2% (active).

With `CN(C)N1C(N)=C(C#N)C(c2ccc(Br)cc2)C2=C1CCCC2=O` (configuration not stated), the inhibition is 8.4%.

For the compound `Cc1[nH]c2ccccc2c1C(=O)COC(=O)c1c(-c2ccccc2)noc1C`, the inhibition was 45.4% (active).

For `COc1ccc(NC(C)=O)cc1NC(=O)CN1CCN(C2c3ccccc3-c3ccccc32)CC1`, the inhibition is 15.5%.

On to `C[C@@H](NC(=O)OC(C)(C)C)c1nnc(S(=O)(=O)Cc2ccccc2)o1`, for which the inhibition was 48.3% (active).

As to `COc1cccc(Cn2cnc3c([N+](=O)[O-])c(C)c(C)cc32)c1`, the inhibition was 25.6%.

As for `COc1ccc2nc(NC(=O)[C@@H]3CCCN3C(=O)c3cccs3)sc2c1`, the inhibition is 19.9%.

In the case of `Cc1cc(N)n2nc(-c3ccc(C(C)(C)C)cc3)cc2n1`, the inhibition is 42% (active).

On to `CCOC(=O)/C=C/c1ccc(C(F)(F)F)cc1S(=O)(=O)NC(C)(C)C`, for which the inhibition is 29.9%.

In the case of `CC(=O)Nc1ccc(/C=C/C(=O)c2ccccc2)cc1`, the inhibition is 36.3% (active).

`O=C(NNc1c2ccccc2nc2ccccc12)c1cc2ccccc2cc1O`: the inhibition was 40.6% (active).

For `COc1ccc(-c2cc(C3CCN(c4ncccc4[N+](=O)[O-])CC3)[nH]n2)cc1`, the inhibition was 30.2%.

`COc1ccc(C)cc1Nc1nc(C)nc2c1oc1ccccc12`: the inhibition is 25.5%.

As for `CSc1ccc(S(=O)(=O)NC2CCCCC2)cc1`, the inhibition is 22.4%.

For `CCc1cc(C(N)=O)c(NC(=O)c2ccc(OC)cc2)s1`, the inhibition is 58.2% (active).

For `O=C(C(=O)N1CCc2ccccc2C1)c1c[nH]c2ccccc12`, the inhibition is 12.1%.

For `NS(=O)(=O)c1ccc(NC(=S)Nc2ccc(Br)c(Cl)c2)cc1`, the inhibition is 41.2% (active).

Turning to `CN(C(=O)COc1nnc(-c2cccs2)c(-c2cccs2)n1)c1ccccc1`, the inhibition is 17%.

With `COc1ccc(CCNc2cc(C)nc3c(-c4ccc(Cl)cc4)c(C)nn23)cc1OC`, the inhibition was 24%.

Take `Cc1cccc(N=Nc2c(O)[nH]c3ccc(F)cc23)c1`: the inhibition is 51.5% (active).

As for `Cc1[nH][nH]c(=O)c1C(c1ccc(-c2ccc(Cl)cc2)o1)c1c(C)[nH][nH]c1=O`, the inhibition is 29%.

Take `Cc1cc(N=Nc2ccc3ccccc3c2)ccc1O`: the inhibition is 36.4% (active).

For `COc1ccc2c(c1)C(NS(=O)(=O)OCC(Cl)(Cl)Cl)CCC2` (configuration not stated), the inhibition was 27.9% (active).

For the compound `COc1ccc(NC(=S)N2N=CCC2c2ccccc2)cc1` (configuration not stated), the inhibition was 16.2%.

Turning to `Clc1ccc(Nc2ccc3ccccc3n2)cc1`, the inhibition is 50.6% (active).

Turning to `O=C(COc1ccccc1F)NNC(=O)c1ccc(N2CCCCC2)c([N+](=O)[O-])c1`, the inhibition was 25.8%.

Regarding `N/C(=N\OC(=O)CCC1CCCCC1)c1ccccn1`, the inhibition is 45.5% (active).

Take `O=C(N/N=C\c1cccc(Br)c1)c1ccccc1-n1cccc1`: the inhibition is 51.5% (active).

`Oc1c(CN2CCN(c3ccc(F)cc3)CC2)cc(Cl)c2cccnc12`: the inhibition is 32% (active).

`COc1ccc(C(=O)/C=C/c2ccc(-c3ccccc3)cc2)cc1CSCC(=O)O`: the inhibition is 22.9%.

Turning to `CCCc1[nH]nc2c1C(c1ccc(Br)s1)C(C#N)=C(N)O2` (configuration not stated), the inhibition is 79.5% (active).

`COc1ccc(C(=O)OCC(=O)c2cc(C)n(CC3CCCO3)c2C)cc1[N+](=O)[O-]` (configuration not stated): the inhibition was 6%.

In the case of `Nc1nc(-c2ccccc2)cc(-c2ccccc2)n1`, the inhibition is 10%.

Consider `CN(C)CCCN(C(=O)c1ccc(S(=O)(=O)N2CCCc3ccccc32)cc1)c1nc2ccc(F)cc2s1`, for which the inhibition is 44.5% (active).

In the case of `COc1ccc(N2CCN(C(=O)CCSCc3ccccc3F)CC2)cc1`, the inhibition was 16.8%.

With `N#CC1(C#N)C(C(=O)C23CC4CC(CC(C4)C2)C3)C12CCOCC2` (configuration not stated), the inhibition was 41.9% (active).

Consider `Cc1ccc(Oc2cnn(-c3ccccc3)c(=O)c2Br)cc1`, for which the inhibition is 41.2% (active).

`COc1ccc(Cn2c(-c3ccc(Cl)cc3)c[n+]3ccccc23)cc1`: the inhibition is 32.9% (active).

The record behind these values is PubChem BioAssay AID463213 (Sanford-Burnham Center for Chemical Genomics, 2010).
